Many of the other results were omitted from the sample, so hits are more common in it than they were.
ST2 inh = blocks human ST2 binding to IL-33; AlphaLISA ST2-Fc/biotin-IL-33 interaction, 1 h; 2.3% of 78,000 active; inhibition, % for hits at 17 µM; in the data active = inhibition above about 30%
Target sequence (Q01638 whole entry, looked up): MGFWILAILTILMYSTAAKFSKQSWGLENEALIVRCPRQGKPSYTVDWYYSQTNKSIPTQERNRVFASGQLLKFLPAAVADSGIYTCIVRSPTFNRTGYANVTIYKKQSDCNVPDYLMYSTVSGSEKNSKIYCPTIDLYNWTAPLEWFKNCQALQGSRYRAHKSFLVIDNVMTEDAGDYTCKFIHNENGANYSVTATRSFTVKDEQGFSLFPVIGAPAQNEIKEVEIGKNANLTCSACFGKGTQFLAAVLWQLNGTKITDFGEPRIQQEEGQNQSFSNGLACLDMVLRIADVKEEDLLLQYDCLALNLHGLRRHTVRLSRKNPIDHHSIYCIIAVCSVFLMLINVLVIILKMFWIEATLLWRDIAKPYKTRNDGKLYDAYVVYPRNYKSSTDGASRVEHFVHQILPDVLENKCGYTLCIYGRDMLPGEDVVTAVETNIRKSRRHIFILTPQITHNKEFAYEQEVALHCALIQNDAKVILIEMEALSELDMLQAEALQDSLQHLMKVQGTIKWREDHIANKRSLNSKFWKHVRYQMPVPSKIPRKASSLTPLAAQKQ
* marks the source's active call; other numbers are inactive results; i = inactive; ! = repeats disagree.

SMILES	ST2 inh
CC1=C(C(=O)OCCCc2ccccc2)C(c2ccc(C)s2)NC(=O)N1C (stereo not drawn)	i
COc1ccc(-c2csc(=Nc3ccccc3)n2CCO)cc1	38%*
O=C1Nc2cc(Cl)c(Cl)cc2N(O)N1c1ccc(Br)cc1	i
CN(CC(=O)Nc1ccc([N+](=O)[O-])cc1)S(=O)(=O)c1ccccc1	i
Cc1ccc(COc2ccc(/C=C3\SC(=O)N(CC(=O)N4CCOCC4)C3=O)cc2)cc1	i
CCN1CCc2c(sc(NC(=O)c3ccc(C)c(C)c3)c2C(=O)OC)C1	i
Fc1ccc(C2=NN(c3ccccc3)C(c3ccco3)C2)cc1 (stereo not drawn)	45%*
COc1nc(-c2ccccc2Cl)nc2ccccc12	i
Cc1ccc(C23C[C@@H]4C[C@@H](CC(Cl)(C4)C2)C3)cc1N	i
O=C(c1cc(-c2ccc(Br)cc2)on1)N1CCCCC1	i
CC(C)c1nnc(NC(=O)CC(NC(=O)C(F)(F)F)c2ccccc2)s1 (stereo not drawn)	i
Cc1nnc(Nc2cccc(C(F)(F)F)c2)[nH]c1=O	i
CCOC(=O)c1c(NC(=O)CCOc2ccccc2)sc2c1CCC(C)C2 (stereo not drawn)	i
Cc1ccc(CN2CCCC(CO)C2)cc1 (stereo not drawn)	i
CC1=C(C(=O)NCc2ccc(Cl)cc2)C2(CCN(S(C)(=O)=O)CC2)OC1=O	i
COc1ccccc1/C=C/C1=NC(=C\c2ccccc2)/C(=O)O1	38%*
COc1cccc(C2CC(c3cccs3)=NN2C(=O)CSC2CCCCC2)c1OC (stereo not drawn)	44%*
Cc1ccc(N=Cc2nc(-c3ccc(Br)cc3)oc2O)c(C)c1	i
COc1ccc(C2SCCN2S(=O)(=O)c2cccc(C(F)(F)F)c2)cc1[N+](=O)[O-] (stereo not drawn)	i
CC(=O)N1CCC(N2C[C@H](O)C[C@H]2c2nc(-c3ccc(C(F)(F)F)cc3)no2)CC1	i
CCOc1ccc(-c2nc(SCC(=O)NC(C)C)n3[nH]c(=O)cc3n2)cc1	i
O=[N+]([O-])c1ccc(N2CCN(Cc3ccsc3)CC2)cc1	i
COc1ccc(-c2cc(C(=O)Nc3sc4c(c3C#N)CCC4)no2)cc1	i
COc1ccc(CN2CCN(Cc3cc(OC)c(OC)cc3OC)CC2)cc1	i
COc1ccc(N2C(=O)C(N3C(=O)c4ccc([N+](=O)[O-])cc4C3=O)C2c2ccc(F)cc2)cc1 (stereo not drawn)	i
SMILES	ST2 inh
CC(C)(C)C1CCc2onc(C(=O)Nc3ccc(C#N)cc3)c2C1 (stereo not drawn)	i
CCN(CC)S(=O)(=O)c1ccc(C(=O)N2CCN=C2SCc2ccccc2Cl)cc1	i
CCCCN(CC)CCCNC(=O)c1cc2cc3ccc(OC)cc3nc2o1	i
Cc1ccc(-c2cc3c(nn2)-c2ccccc2C3=O)cc1	34%*
COc1ccccc1NC(=O)CC1SC(=Nc2ccccc2)N(c2ccccc2)C1=O (stereo not drawn)	i
COc1ccc2c(=O)c(-c3ccccc3Cl)c(C(F)(F)F)oc2c1	i
CC1(C)CC(=O)C(C(C2=C(O)CC(C)(C)CC2=O)c2ccc([N+](=O)[O-])s2)C(=O)C1 (stereo not drawn)	30%*
COc1cc(OC)c(C2SCCN2S(=O)(=O)c2ccc(Br)cc2)cc1OC (stereo not drawn)	i
Cc1ccc(Nc2cc(C)nc(Nc3ccc(NC(=O)c4ccc(C(C)(C)C)cc4)cc3)n2)cc1	i
CC(C)c1ccc(NS(=O)(=O)c2ccc3c(c2)c(=O)n(C)c(=O)n3C)cc1	i
CC1=C[C@@H](CNC(=O)c2ccncc2)[C@H](C(C)C)C[C@H]1CC(=O)NCc1ccc(C#N)cc1	i
CCCCn1c(=N)n(CCOc2ccc(C)cc2)c2ccccc21	i
CN(CCc1ccccn1)[C@H]1[C@@H]2OC[C@@H](O2)[C@@H](NCc2ccc(F)cc2)[C@@H]1O	32%*
COc1cc(CN2CCN(c3ccccc3C)CC2)c([N+](=O)[O-])cc1OC	i
COc1ccc(CNc2ccccc2C(=O)O)cc1	i
CCN1CCN(CC(=O)N2CCCc3c2c(=O)oc2ccc(OCc4ccccc4)cc32)CC1	30%*
COc1ccc(OCc2ccc(F)cc2)c(/C=C2\C(=O)NN(c3ccccc3)C2=O)c1	i
CC(=O)Oc1ccc2c(C)c(Cc3ccccc3)c(=O)oc2c1C	i
Cn1c(=O)c2c(SCC(=O)N3CCCCCC3)nc(-c3ccc(F)cc3)nc2n(C)c1=O	i
Cc1cccc(N=C(N)NC(N)=O)c1	i
O=[N+]([O-])c1nn(-c2ccccc2)[n+]([O-])c1N1CCN(c2ccco2)CC1	i
CCCC(=O)NCc1nc2cccnc2n1CCOC	i
COc1ccccc1C1C(C(=O)Nc2ccc(C)cn2)=C(C)NC2=C1C(=O)CCC2 (stereo not drawn)	i
NS(=O)(=O)c1ccc(NC(NC(=O)c2cccs2)C(Cl)(Cl)Cl)cc1 (stereo not drawn)	i
COc1ccccc1N=C1C(=O)Nc2ccccc21	i
SMILES	ST2 inh
CC1=NN(c2ccccc2)C(=O)C1C(=O)c1ccc(F)cc1 (stereo not drawn)	37%*
CCCCNC(=O)c1sc2ccccc2c1Cl	i
Cc1ccc(C(=O)N2CCc3ccccc32)o1	i
Cc1cccc(N2CCN(Cc3cc4c(cc3[N+](=O)[O-])OCO4)CC2)c1C	37%*
COc1ccc(Nc2ccccc2C(=O)O)cc1	35%*
O=[N+]([O-])c1cc(CN2CCOCC2)c(O)c2ncccc12	i
Cc1ccc(Nc2cc(C)nc(Nc3ccc(NC(=O)CC(C)(C)C)cc3)n2)cc1	i
O=C(CN1C(=O)/C(=C\c2cccc(Cl)c2)Sc2ccccc21)N1CCCCC1	33%*
CC1CCCN(CCCNC(=O)C2(O)c3ccccc3NC(=O)N2c2ccccc2)C1 (stereo not drawn)	i
Oc1c(C=Nc2ccc(Br)cc2)[nH]c2ccc(Br)c(Cl)c12	30%*
CCN(CC)CC(=O)Nc1c(C(=O)c2ccccc2)oc2ccccc12	43%*
COc1ccc(-c2noc([C@@H]3Cc4nc[nH]c4CN3C(=O)Nc3ccc(Cl)cc3)n2)cc1	i
CCC(=O)N(c1ccc(Br)cc1)C1C=CS(=O)(=O)C1 (stereo not drawn)	i
CC(C)C[C@H]1CN(C(=O)c2ccc(-c3nnn(C)n3)cc2)CC[C@@]1(C)O	i
CC(=O)c1ccc(OC(=O)N2CCCCC2)cc1	i
CC1CCCC(C)N1C(=O)c1ccccc1N (stereo not drawn)	i
O=C1NC(=Nc2cccc(Br)c2)SC1(CO)CO	i
O=C(O)c1cc2n(n1)CCCN(C(=O)CCc1c[nH]c3ccccc13)C2	i
CN1C[C@@H](NC(=O)c2ccc(F)cc2)C[C@H]1c1nc(-c2ccccc2)no1	i
Cc1ccc(O)c(C=Nc2ccc(Br)c3cccnc23)c1	97%*
Cc1ccccc1NC(=O)COc1c(C)ccc(C)c1C	i
CCc1nnc(NC(=O)C2Cc3cc(S(=O)(=O)N4CCCCC4)ccc3N2C(C)=O)s1 (stereo not drawn)	i
O=C(CSc1nc2c(c(=O)n1-c1ccc(Cl)cc1)SCC2)N1CCc2ccccc21	i
CC(=O)c1ccc(N2N=C(C)/C(=C/c3ccc(-c4cccc([N+](=O)[O-])c4)o3)C2=O)cc1	i
Cc1cc(N2CCC(C)CC2)nc2ccc(NC(=O)CCC(=O)N3CCC(C)CC3)cc12	i
COc1ccc(C(=O)N2CC[C@@H](CC(=O)O)[C@@H](CCN3CCCN(C(C)=O)CC3)C2)cc1	39%*
CCOc1ccc(S(=O)(=O)N=C2C=C(Nc3ccc(OC)cc3)C(=O)c3ccccc32)cc1	93%*
COC(=O)[C@@H]1Cc2ncn(Cc3ccc(Cl)cc3)c2CN1C(=O)c1ccccc1OC	i
O=C(O)c1ccc(C(=O)Nc2cc(Cl)cc(Cl)c2)c(C(=O)O)c1	i
